This is a sample that favours compounds with a hit; in the whole collection about 12% have one here.
Sfp inh: inhibitors of Bacillus subtilis Sfp phosphopantetheinyl transferase | Potency, µM, hits mostly inhibitors | AID 1490 | actives 3.5% (n = 310,000) | Biochemical Sfp PPTase activity, qHTS;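 note: the enzyme is Sfp with the accession as filed and its product quenches rhodamine fluorescence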
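Compounds were incubated with enzyme (final 15 nM) for 15 min at room temperature before substrate addition started the reaction. Fluorescence at 525 nm excitation, 598 nm emission was recorded immediately and after 30 minutes.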
G9a block: inhibitors of human histone lysine methyltransferase G9a | Q96KQ7 | G9a H3K9 monomethylation, AlphaScreen, 2 h | Potency, µM (doses to about 102 µM), actives largely listed as inhibitors | actives 8.8% (n = 350,000) | AID 504332; note: nearly all actives have a fitted effect of over 75% in size
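Using a bead-based AlphaScreen, monomethylated H3K9 product from 2 h room-temperature reactions (G9a 20 nM, peptide 500 nM, SAM 20 uM) was detected with 0.5 ug/mL rabbit anti-H3K9me1 antibody.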
JMJD2A Tudor inh: blocks the human JMJD2A Tudor domain; O75164; AlphaScreen JMJD2A-Tudor / H3K4me3 peptide binding; Potency, µM (series often up to 114 µM), most hits filed as inhibitors; actives 4.4% (n = 390,000); AID 504339; note: nearly all actives have a fitted effect of over 50% in size
BAZ2B inh: blocks human BAZ2B; Q9UIF8; AlphaScreen BAZ2B-H3K14Ac peptide displacement; Potency, µM (highest dose often 114 µM), usual class: inhibitors; actives 4.4% (n = 360,000); AID 504333; note: nearly all actives have a fitted effect of over 60% in size
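AlphaScreen luminescence quantifies BAZ2B engagement of H3K14Ac peptide; the protein and biotinylated peptide are both at 50 nM final, buffer PBS pH 7.4 with 0.01% Tween-20, all steps at room temperature.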
HP1b chromo inh: inhibitors of HP1-beta chromodomain binding to methylated histone tails. AlphaScreen HP1-beta / biotin-H3K9me3 peptide binding. actives 0.56% (n = 390,000). AID 540317. Potency, µM (series often up to 114 µM), most hits filed as inhibitors; note: nearly all actives have a fitted effect of over 70% in size
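AlphaScreen: HP1-beta (50 nM) preformed 30 min with biotin-H3(1-18)K9me3 peptide (50 nM) in PBS pH 7.4, 0.01% Tween-20. Compound added for 30 min at RT, then streptavidin donor/nickel chelate acceptor beads (10 ug/mL) for 30 min.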
Of the large screens only hits and unclear results are named; the others gave an inactive call. Calls come from the whole dose curve; as a rule, active = well fitted curve in the direction sought with a large enough effect; inconclusive = small, poorly fitted or top-dose-only effect, or another doubt; inactive = no such curve, though single readings can be large; an effect the other way counts as inactive or inconclusive.

O=C(CSCc1ccco1)Nc1cc(C(F)(F)F)ccc1N1CCOCC1	Sfp inh 56µM, G9a block inconclusive
CN1CCN(CCCNC(=O)c2ccc(/C=C3\Sc4ccccc4N(Cc4ccc(F)cc4)C3=O)cc2)CC1	Sfp inh 45µM, G9a block inconclusive, JMJD2A Tudor inh inconclusive, BAZ2B inh inconclusive
CN(C)c1ccc(N2C(=O)CC(Sc3ccccc3C(=O)O)C2=O)cc1 (stereo not drawn)	Sfp inh 44.7µM, G9a block 1.41µM, JMJD2A Tudor inh inconclusive, BAZ2B inh inconclusive
Cn1c(CN2CCOCC2)c(C#N)c2ccccc21	G9a block 31.6µM
CCOC(=O)c1c(-c2ccc(C)o2)csc1NC(=O)CN1CCOCC1	Sfp inh 45µM, G9a block 50µM, JMJD2A Tudor inh inconclusive, BAZ2B inh inconclusive
Cc1ccc(O)c(/C=N/NC(=O)CN2CCCC2)c1	JMJD2A Tudor inh 70.8µM, BAZ2B inh 50.1µM
CC1Sc2ccc(S(=O)(=O)CCC(=O)N3CCc4ccccc43)cc2NC1=O (stereo not drawn)	JMJD2A Tudor inh 25µM
CCc1cccc(OCCCCNCCCOC)c1	Sfp inh inconclusive, G9a block 12.6µM, JMJD2A Tudor inh 6.31µM, BAZ2B inh inconclusive, HP1b chromo inh inconclusive
O=C(Nc1nccs1)C1CCN(S(=O)(=O)c2ccccc2)CC1	none
CCN(CC)S(=O)(=O)c1cccc(C(=O)OCC(=O)Nc2ccccc2OC(F)F)c1	none
COc1cc(NC(=O)C(NC(=O)C2CCC(C)CC2)C(C)C)cc(OC)c1OC (stereo not drawn)	none (no result: Sfp inh)
CC1CCC(NC(=O)c2ccc(-n3cncn3)c([N+](=O)[O-])c2)CC1 (stereo not drawn)	none (no result: Sfp inh)
COc1cc(OC)c(CN2CCC(Cc3ccccc3)CC2)cc1Br	JMJD2A Tudor inh 25µM, BAZ2B inh 56µM (no result: G9a block)
CC(=O)Nc1ccc(C2Nc3ccccc3C(=O)N2C2CCCCC2)cc1 (stereo not drawn)	none (no result: BAZ2B inh)
O=S(=O)(c1ccc2ccccc2c1)N1CCCCC1	none
C#Cc1ccc([C@@H]2C=C(C(=O)NC3CC3)O[C@H](OCC)[C@H]2CCCO)cc1	none
CCOC(=O)C1=C(C)N=c2s/c(=C/c3cccc([N+](=O)[O-])c3O)c(=O)n2C1c1ccccc1 (stereo not drawn)	Sfp inh 50.1µM, G9a block 2µM, JMJD2A Tudor inh 28.2µM, BAZ2B inh 7.08µM, HP1b chromo inh 14.1µM
COc1ccccc1N1CC(C)(C)C(=O)N(C(=O)c2ccc(Cl)cc2)C1=S	G9a block 40µM, JMJD2A Tudor inh inconclusive
NS(=O)(=O)c1ccc(NC(=S)NCc2ccccc2Cl)cc1	G9a block inconclusive
O=c1c2ccc(Cl)cc2nc(-c2ccc([N+](=O)[O-])cc2)n1O	BAZ2B inh inconclusive
CCn1c(SCC(=O)Nc2ccc3c(c2)n(C)c(=O)n3C)nnc1-c1ccncc1	BAZ2B inh inconclusive (no result: G9a block)
CC(C)C(=O)N1CCN(c2ccc(NC(=S)NC(=O)c3cc4ccccc4o3)cc2)CC1	none (no result: G9a block)
CCn1c(C)c(C)c2cc(C(=O)N3CCc4ccccc4C3)ccc21	G9a block 45µM, JMJD2A Tudor inh 40µM, BAZ2B inh 22µM, HP1b chromo inh inconclusive
O=C(Nc1ccc(CN2CCOCC2)cc1)c1cccc(-c2cc3ccccc3oc2=O)c1	G9a block inconclusive, BAZ2B inh 79.4µM
COc1cc(/C=C2/C(=N)N3OC(C)=CC3=NC2=O)ccc1OC(=O)c1ccco1	none
Cc1ccc(/C=C/S(=O)(=O)NCC(=O)OCC(=O)Nc2ccc(C(=O)N(C)C)cc2)cc1	none (no result: Sfp inh)
CCC(=O)NCCCC[C@H](NC(=O)OCc1ccccc1)C(=O)Nc1ccc2c(C)cc(=O)oc2c1	none (no result: G9a block, JMJD2A Tudor inh, BAZ2B inh, HP1b chromo inh)
COCCN1CN(S(=O)(=O)c2ccccc2)c2nc3ccccc3nc21	none
CCc1ccccc1N(CC(=O)N1CCN(c2ccc(F)cc2)CC1)S(C)(=O)=O	G9a block 79.4µM, JMJD2A Tudor inh inconclusive
O=C(COC(=O)c1cc(-c2ccco2)nc2ccccc12)NCc1ccccc1	Sfp inh 40µM, G9a block 45µM
COc1ccc(CC(=O)OCc2csc(CC(=O)Nc3ccc(C)cc3)n2)cc1	none (no result: Sfp inh, G9a block, BAZ2B inh)
COc1ccccc1N1C(=O)CC(Sc2n[nH]c(-c3cccc(C)c3)n2)C1=O (stereo not drawn)	Sfp inh 5.6µM, G9a block 1µM, JMJD2A Tudor inh 2.8µM, HP1b chromo inh inconclusive

High-throughput results deposited in PubChem BioAssay by National Center for Advancing Translational Sciences (NCATS).
